One may read the residual activity as the signal under treatment as a percentage of the control signal.

Experimental findings from ChEMBL document CHEMBL2218924, “A broad activity screen in support of a chemogenomic map for kinase signalling research and drug discovery” (Biochem J, 2013) are described below.

In test [1] the target is Serine/threonine-protein kinase SIK1 (Homo sapiens) (UniProt P57059). To be noted: at 10 µM.
Test [2] deals with SRSF protein kinase 1 (Homo sapiens) (UniProt Q96SB4). To be noted: at 10 µM.
SRSF protein kinase 1 (Homo sapiens), sequence (Q96SB4 whole entry): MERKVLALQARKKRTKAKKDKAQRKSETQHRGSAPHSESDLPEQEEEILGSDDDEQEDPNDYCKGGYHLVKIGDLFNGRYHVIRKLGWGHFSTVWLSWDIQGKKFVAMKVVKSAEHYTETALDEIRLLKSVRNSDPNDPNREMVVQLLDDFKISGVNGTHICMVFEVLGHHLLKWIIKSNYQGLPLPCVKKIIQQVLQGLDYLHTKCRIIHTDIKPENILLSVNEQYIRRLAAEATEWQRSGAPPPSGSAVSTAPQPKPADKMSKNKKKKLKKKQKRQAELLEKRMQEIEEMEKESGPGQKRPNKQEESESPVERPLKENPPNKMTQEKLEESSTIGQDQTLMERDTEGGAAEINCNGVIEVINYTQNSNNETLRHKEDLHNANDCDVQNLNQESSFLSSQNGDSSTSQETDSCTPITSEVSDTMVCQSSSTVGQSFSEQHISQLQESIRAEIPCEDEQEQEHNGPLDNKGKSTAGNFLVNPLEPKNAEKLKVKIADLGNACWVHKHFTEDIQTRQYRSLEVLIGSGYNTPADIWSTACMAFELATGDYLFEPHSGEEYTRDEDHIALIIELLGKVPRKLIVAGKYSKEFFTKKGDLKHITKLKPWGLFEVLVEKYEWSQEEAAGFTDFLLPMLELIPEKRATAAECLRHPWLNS
The target in test [3] is Tyrosine-protein kinase SYK (Homo sapiens) (UniProt P43405). To be noted: at 1 µM.
Test [4] addresses SRSF protein kinase 2 (Homo sapiens) (UniProt P78362). As to conditions: at 1 µM.
For test [5] the target is unchanged. As to conditions: at 10 µM.
Test [6] addresses Serine/threonine-protein kinase 33 (Homo sapiens) (UniProt Q9BYT3). To be noted: at 1 µM.
Test [7] shares this target. As to conditions: at 10 µM.
The target in test [8] is Serine/threonine-protein kinase PLK2 (Homo sapiens) (UniProt Q9NYY3). To be noted: at 1 µM.
Serine/threonine-protein kinase PLK2 (Homo sapiens), sequence (Q9NYY3 whole entry, looked up): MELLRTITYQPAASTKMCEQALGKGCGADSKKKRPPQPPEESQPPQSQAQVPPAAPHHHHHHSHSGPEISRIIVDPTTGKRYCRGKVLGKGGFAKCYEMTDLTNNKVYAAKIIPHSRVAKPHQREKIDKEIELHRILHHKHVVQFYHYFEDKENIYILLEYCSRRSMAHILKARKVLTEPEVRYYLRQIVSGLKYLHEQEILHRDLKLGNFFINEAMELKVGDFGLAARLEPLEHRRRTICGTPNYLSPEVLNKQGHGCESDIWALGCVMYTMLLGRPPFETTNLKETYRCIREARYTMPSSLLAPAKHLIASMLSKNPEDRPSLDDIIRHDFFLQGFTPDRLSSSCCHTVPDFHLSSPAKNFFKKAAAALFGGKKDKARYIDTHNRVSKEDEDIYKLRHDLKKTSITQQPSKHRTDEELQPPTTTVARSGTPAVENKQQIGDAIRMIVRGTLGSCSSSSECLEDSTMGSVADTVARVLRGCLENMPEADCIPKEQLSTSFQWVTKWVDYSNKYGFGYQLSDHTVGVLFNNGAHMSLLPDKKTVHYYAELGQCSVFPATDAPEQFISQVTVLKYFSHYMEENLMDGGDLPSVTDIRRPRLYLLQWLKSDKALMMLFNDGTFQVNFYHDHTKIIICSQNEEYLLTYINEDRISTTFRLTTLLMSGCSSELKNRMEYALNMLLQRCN
The target is the same in test [9]. As to conditions: at 10 µM.
The target in test [10] is SRSF protein kinase 1 (Homo sapiens) (UniProt Q96SB4). As to conditions: at 1 µM.

SMILES strings stand for the structures.

Serine/threonine-protein kinase 33 (Homo sapiens), sequence (Q9BYT3 whole entry, looked up): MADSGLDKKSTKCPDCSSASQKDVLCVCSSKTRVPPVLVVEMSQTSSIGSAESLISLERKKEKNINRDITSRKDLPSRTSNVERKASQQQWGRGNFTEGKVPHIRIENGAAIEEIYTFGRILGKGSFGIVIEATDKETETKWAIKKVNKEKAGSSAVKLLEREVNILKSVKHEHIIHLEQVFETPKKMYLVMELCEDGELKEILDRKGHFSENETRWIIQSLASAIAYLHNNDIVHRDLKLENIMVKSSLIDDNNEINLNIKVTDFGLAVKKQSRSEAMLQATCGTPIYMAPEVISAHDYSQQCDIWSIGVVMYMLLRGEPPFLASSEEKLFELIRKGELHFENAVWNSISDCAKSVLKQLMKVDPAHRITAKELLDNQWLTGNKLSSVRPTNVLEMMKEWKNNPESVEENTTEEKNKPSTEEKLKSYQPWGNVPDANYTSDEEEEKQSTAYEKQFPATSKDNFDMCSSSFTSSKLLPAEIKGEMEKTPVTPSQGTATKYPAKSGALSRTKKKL
SRSF protein kinase 2 (Homo sapiens), sequence (P78362 whole entry, looked up): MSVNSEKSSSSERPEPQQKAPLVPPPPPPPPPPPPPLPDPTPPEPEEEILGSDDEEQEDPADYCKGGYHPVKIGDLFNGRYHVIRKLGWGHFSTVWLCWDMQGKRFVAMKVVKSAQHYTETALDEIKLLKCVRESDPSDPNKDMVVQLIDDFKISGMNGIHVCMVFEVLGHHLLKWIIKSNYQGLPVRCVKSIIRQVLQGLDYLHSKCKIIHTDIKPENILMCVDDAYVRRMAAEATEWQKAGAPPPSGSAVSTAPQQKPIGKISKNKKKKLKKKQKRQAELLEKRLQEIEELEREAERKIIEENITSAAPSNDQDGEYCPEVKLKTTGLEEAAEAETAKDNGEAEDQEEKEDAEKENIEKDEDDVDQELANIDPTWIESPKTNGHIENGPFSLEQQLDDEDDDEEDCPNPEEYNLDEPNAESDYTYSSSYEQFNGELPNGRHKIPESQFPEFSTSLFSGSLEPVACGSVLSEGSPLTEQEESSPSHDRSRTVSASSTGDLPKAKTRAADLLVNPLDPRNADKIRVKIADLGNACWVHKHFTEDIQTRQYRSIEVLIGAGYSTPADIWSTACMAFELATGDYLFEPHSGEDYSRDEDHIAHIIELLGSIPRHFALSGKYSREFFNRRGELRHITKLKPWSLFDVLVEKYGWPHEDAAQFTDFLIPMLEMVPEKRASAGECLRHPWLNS
Serine/threonine-protein kinase SIK1 (Homo sapiens), sequence (P57059 whole entry): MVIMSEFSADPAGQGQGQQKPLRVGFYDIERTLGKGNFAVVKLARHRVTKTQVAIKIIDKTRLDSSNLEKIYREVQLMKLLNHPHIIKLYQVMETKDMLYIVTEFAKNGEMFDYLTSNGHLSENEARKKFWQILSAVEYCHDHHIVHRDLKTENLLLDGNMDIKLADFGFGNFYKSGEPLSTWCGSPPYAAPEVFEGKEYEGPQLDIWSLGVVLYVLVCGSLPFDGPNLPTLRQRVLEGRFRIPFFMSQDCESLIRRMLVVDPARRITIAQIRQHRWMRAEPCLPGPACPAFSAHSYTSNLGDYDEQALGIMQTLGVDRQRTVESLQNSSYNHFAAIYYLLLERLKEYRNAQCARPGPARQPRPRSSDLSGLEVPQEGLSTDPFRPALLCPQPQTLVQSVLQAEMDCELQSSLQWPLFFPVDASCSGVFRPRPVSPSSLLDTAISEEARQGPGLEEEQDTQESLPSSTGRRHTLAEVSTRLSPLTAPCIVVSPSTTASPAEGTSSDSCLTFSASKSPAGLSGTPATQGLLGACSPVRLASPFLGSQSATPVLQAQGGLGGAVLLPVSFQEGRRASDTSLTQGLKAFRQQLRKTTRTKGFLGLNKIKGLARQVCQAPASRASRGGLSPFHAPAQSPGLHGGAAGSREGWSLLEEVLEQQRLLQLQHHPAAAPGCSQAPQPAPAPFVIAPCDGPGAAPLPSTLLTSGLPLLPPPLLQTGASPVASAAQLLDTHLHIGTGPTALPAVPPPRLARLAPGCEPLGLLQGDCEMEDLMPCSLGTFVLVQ

In the case of `COc1cc2c(cc1OC)-c1n[nH]c(Nc3cccc(F)c3)c1C2`, the residual activity in test [1] worked out at 5%; in test [2] it was 105%; in [3], 117%.
Turning to `Nc1n[nH]c2nc3ccccc3nc12`, the residual activity in [1] worked out at 72%; in test [4] it was 94%; in test [5], 82%; in test [6], 98%; in test [7] it was 83%; in [8], 99%. Besides, the residual activity in [9] is 68%.
Regarding `CCCC(=O)Oc1ccc2[nH]c(C(=O)c3cc4ccccc4[nH]3)cc2c1`, the residual activity in test [1] turned out to be 54%; in test [10], 104%; in [2], 103%; in test [4] it was 103%; in [5] it was 87%; in test [6] it was 92%. For the same compound, the residual activity amounted to 91% in test [7], 102% in test [8], 107% in test [9] and 126% in test [3].
For the compound `CCOC(=O)c1c(C)[nH]c(/C=C2\C(=O)Nc3ccccc32)c1C`, the residual activity amounted to 91% in test [1]; 92% in test [10]; 97% in [2]; 93% in test [4]; 89% in test [5]; 89% in test [6]. In [7], the residual activity was found to be 97%.
On to `O=S(=O)(NCCNC/C=C/c1ccc(Br)cc1)c1cccc2cnccc12`, for which the residual activity in test [1] worked out at 57%.
In the case of `COc1ccc(Cl)cc1NC(=O)Nc1cc(C)nc2ccccc12`, the residual activity in [1] came out at 134%; in test [4], 94%; in test [5] it was 86%; in [6], 99%; in test [7] it was 98%.
For `O=C(c1cc2cc(O)ccc2[nH]1)c1cc2cc(O)ccc2[nH]1`, the residual activity amounted to 8% in [1]; 81% in test [10]; 79% in test [2]; 71% in test [5]; 83% in test [6]; 62% in test [7]. The residual activity in [9] came out at 78%; in test [3], 82%.
On to `N#C/C(=C\c1ccc(O)c(O)c1)C(=O)NCc1ccccc1`, for which the results for the residual activity in test [1], in [10] and in [3] were 1%, 100% and 127%, respectively.
For the compound `NC(=O)c1cccc(-c2cc(Nc3ccc(OC(F)(F)F)cc3)ncn2)c1`, the residual activity in [1] was determined as 7%; in test [2] it was 97%.
Take `CCCCc1c(-c2ccc(OC)cc2)[nH]c2nccnc12`: the residual activity in test [1] was 78%; in test [10] it was 118%; in test [2], 106%; in [4] it was 90%; in test [5], 84%; in [6] it was 106%. Besides, in test [3], the residual activity turned out to be 37%.
On to `NC(=O)Nc1sc(-c2ccc(F)cc2)cc1C(N)=O`, for which the residual activity in test [1] came to 5%; in test [10], 105%; in test [2] it was 78%; in [4] it was 102%; in [5], 75%; in [6], 89%. For the same compound, the values for the residual activity in [7], in [8] and in test [9] were 63%, 101% and 73%, respectively.
`O=C1Cc2c([nH]c3ccc([N+](=O)[O-])cc23)-c2ccccc2N1`: the results for the residual activity in test [1] and in test [10] were 68% and 105%, respectively.
Take `CCN(CC)CCNC(=O)c1c(C)[nH]c(/C=C2\C(=O)Nc3ccc(Cl)cc32)c1C`: the residual activity came out at 5% in test [1]; 98% in test [4]; 78% in [5]; 33% in test [6]; 6% in test [7]; 98% in [8]. For the same compound, the residual activity in test [9] came to 58%.
`O=C1Nc2ccc(Cl)cc2/C1=C/c1cc(Cl)c(O)c(Cl)c1`: the residual activity in test [1] stood at 71%; in test [4], 100%; in test [5] it was 69%; in test [6] it was 88%; in test [7] it was 94%; in test [8], 94%. The residual activity was determined as 92% in test [9] and 96% in test [3].
As for `Nc1ncnc2[nH]nc(Nc3ccc(F)cc3)c12`, the residual activity in test [1] was 6%; in test [10] it was 95%; in test [2], 79%; in test [4], 104%; in [6] it was 100%; in test [7], 94%. In addition, the residual activity is 102% in [8], 95% in [9] and 91% in [3].
Consider `O=C1NC(=O)c2c1c1c3ccccc3[nH]c1n1cncc21`, for which the residual activity in test [1] was found to be 44%; in [10], 91%; in test [2], 76%; in [4] it was 103%; in [5] it was 72%; in test [6], 79%. Besides, the residual activity was 70% in test [7], 38% in test [8], 38% in test [9] and 60% in test [3].
As to `CSc1nc(-c2ccc(F)cc2)c(-c2ccnc(NC(C)c3ccccc3)c2)[nH]1` (stereo not drawn), the residual activity in [1] came out at 87%; in [10], 94%; in test [2], 84%; in test [4] it was 91%; in [5], 87%; in test [6], 92%. In addition, the residual activity in [7] worked out at 93%; in test [9], 87%; in [3], 101%.
With `CC(C)(C)c1nc2c3ccc(F)cc3c3c(=O)[nH]ccc3c2[nH]1`, the residual activity in test [1] is 42%; in test [10], 99%; in test [5], 73%; in test [6], 34%; in [7] it was 24%; in test [8], 49%. In addition, the residual activity in test [9] was determined as 44%.
As to `Nc1ncnc2c1c(-c1ccc(Oc3ccccc3)cc1)cn2C1CCCC1`, the residual activity came to 27% in test [1]; 104% in [10]; 103% in test [2]; 93% in test [4]; 90% in test [5]; 87% in [6]. Also, the residual activity in [7] stood at 57%; in [8], 97%; in [9] it was 93%; in test [3] it was 109%.
Consider `O=C1NC(=O)C(c2c[nH]c3ccccc23)=C1c1c[nH]c2ccccc12`, for which the residual activity in [1] was found to be 7%; in [10], 63%; in test [2], 6%; in [4] it was 74%; in test [5], 22%; in test [7] it was 71%. Besides, the residual activity in test [3] stood at 120%.
In the case of `CC(C)c1nn(-c2c(Cl)cccc2Cl)c2nc(Cc3ccc(OCCO)cc3)[nH]c(=O)c12`, the residual activity in test [1] was 61%; in test [10], 88%; in test [2], 37%; in test [4] it was 83%; in test [5] it was 43%; in [6], 105%. Moreover, the residual activity was found to be 61% in test [7], 100% in test [8], 92% in [9] and 101% in test [3].
With `Cn1sc(=O)n(Cc2ccccc2)c1=O`, the residual activity stood at 83% in test [1]; 83% in test [10]; 91% in test [2]; 93% in [4]; 76% in [5]; 95% in test [6]. The residual activity in test [7] is 88%.
For the compound `COc1ccc2c(c1)c(C1=C(c3c[nH]c4ccccc34)C(=O)NC1=O)cn2CCCN(C)C`, the residual activity in test [1] is 34%; in [10] it was 97%; in test [2] it was 56%; in [6] it was 71%; in test [7], 22%; in [3], 113%.
With `O=c1cc(N2CCNCC2)oc2c(-c3ccccc3)cccc12`, the residual activity in test [1] turned out to be 8%; in test [10] it was 99%; in [2], 85%; in test [4] it was 91%; in [5] it was 93%; in test [6], 98%. Moreover, the residual activity is 93% in test [7], 99% in test [8] and 95% in [9].
`O=C(O)/C=C/c1cc(Br)c(Br)c(Br)c1Br`: the residual activity in test [1] stood at 98%; in test [4] it was 103%; in test [5], 89%; in test [6] it was 103%; in test [7] it was 99%; in test [8], 39%. The residual activity in test [3] was determined as 108%.
As to `CC(C)(C)n1nc(Cc2cccc3ccccc23)c2c(N)ncnc21`, the residual activity in test [1] is 49%; in [10], 103%; in [2], 101%; in [4], 99%; in [5], 94%; in test [6], 92%. Also, the residual activity in [7] came to 100%; in [8], 103%; in [9] it was 95%; in test [3], 104%.
On to `COc1cc2nccc(Oc3ccc(NC(=S)NC(=O)c4ccccc4C)cc3)c2cc1OC`, for which the residual activity in [1] amounted to 37%; in [10], 102%; in test [2], 96%; in test [4] it was 100%; in [5], 91%; in [6] it was 97%. For the same compound, the residual activity in test [7] came to 90%; in test [8], 72%; in [9] it was 35%; in [3], 99%.
In the case of `CCCCc1c(-c2ccc(O)cc2)[nH]c2nccnc12`, the residual activity was 36% in [1]; 91% in [4]; 90% in test [5]; 99% in [6]; 62% in test [7]; 100% in test [8]. For the same compound, the values for the residual activity in test [9] and in test [3] were 86% and 50%, respectively.
In the case of `Nc1nc(Nc2ccc(S(N)(=O)=O)cc2)nn1C(=O)c1c(F)cccc1F`, the residual activity in test [1] was 6%; in test [10], 56%; in test [2] it was 7%; in test [7] it was 76%; in [8] it was 96%; in test [9], 60%. For the same compound, the residual activity in test [3] was 47%.
In the case of `O=c1cc(N2CCOCC2)oc2c1ccc1ccccc12`, the residual activity was 93% in [1]; 99% in test [10]; 93% in test [2]; 97% in test [4]; 97% in test [5]; 93% in test [6]. Moreover, the residual activity in [7] stood at 101%; in [8], 98%; in [9], 85%.
Regarding `CN([C@@H](Cc1ccc(OS(=O)(=O)c2cccc3cnccc23)cc1)C(=O)N1CCN(c2ccccc2)CC1)S(=O)(=O)c1cccc2cnccc12`, the residual activity in [1] was determined as 124%; in test [2], 86%; in test [8] it was 100%; in [9], 99%.
